In PubChem BioAssay AID602428 (Sanford-Burnham Center for Chemical Genomics, 2012):
Among all 2,500 compounds or so, about 980 (39%) were called active. The list is a sample of the results. A number with no mark means an inactive call.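 The calls were made as follows: active = mean inhibition at 5 µM reaching about 45% (limit read from the data); inactive = the rest.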

Assay: blockers of Gli reporter signaling – single concentration, luciferase luminescence, Sufu-KO-LIGHT cells, confirmation (AID 602428);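 also: plate controls were DMSO-treated cells for no effect and wells lacking cells for full effect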
Details: at 5 µM, active compounds read high

SMILES	inhibition
CCN(CC(=O)Nc1cc(Cl)ccc1C)C(=O)CSCc1ccc(C)cc1	28.9%
CCn1c(SCc2ccccc2)nc2cc(OC)c(OC)cc2c1=O	25.4%
CCC1CCCCN1CCCNC(=O)Cn1nc(-c2ccccc2)ccc1=O (stereo unspecified)	13.3%
CCC(Cc1ccccc1)NC(=O)C1CCCCC1 (stereo unspecified)	6.07%
COc1ccccc1CCNC(=O)C(=O)NCCC1CCCCN1S(=O)(=O)c1cccs1 (stereo unspecified)	48.8% (active)
Cn1c(=O)c2c(nc(NCCc3ccccc3)n2Cc2ccccc2)n(C)c1=O	57.1% (active)
Cc1cc2[nH]ncc2cc1NC(=S)NC(=O)c1ccccc1	6.93%
O=C(Nc1cccc(S(=O)(=O)Nc2ccc(Cl)cc2)c1)c1ccc2c(c1)OCCO2	37.7%
CC(=O)OCCC(C)C	21.6%
N#Cc1ccc(C(=O)Nc2nc(-c3cccs3)c(C(=O)C(F)(F)F)s2)cc1	66% (active)
CCOC(=O)c1ccc(NC(=O)Cn2cnc3cc(C)c(C)cc32)cc1	76.1% (active)
COc1ccccc1C1C2=C(COC2=O)Nc2cc3c(cc21)OCO3 (stereo unspecified)	48.7% (active)
O=C1C=C(c2ccnc3cc(Cl)ccc23)C[C@@H](c2ccc3c(c2)OCO3)C1	61% (active)
CC(C)(C)c1ccc(Oc2ccc(N)cc2)cc1	80.1% (active)
O=C(Nc1nc2ccc([N+](=O)[O-])cc2s1)c1ccc(S(=O)(=O)N2CCCc3ccccc32)cc1	82.2% (active)
COc1cc(C(=O)OC(C)C(=O)NCC2CCCCC2)cc(NC(=O)c2ccco2)c1OC (stereo unspecified)	13.1%
COc1ccc(NS(=O)(=O)c2ccc(N3CCN(CCO)CC3)c([N+](=O)[O-])c2)cc1	45.5% (active)
O=C(CN1CCN(S(=O)(=O)c2cc(Cl)ccc2Cl)CC1)c1ccc(O)c(O)c1	22.3%
N#CC(C#N)=CN=c1ccn(Cc2ccc(Cl)cc2Cl)cc1	50.9% (active)
COc1ccc(C(=O)NC2CCCc3c2cnn3-c2cccc(C)c2C)c(OC)n1 (stereo unspecified)	51.3% (active)
COc1ccc(C(=O)NCc2nnc(SCCOc3ccccc3)n2C)cc1	28.6%
CC(C)c1ccc(OCC(O)CN2CCN(c3ccccn3)CC2)cc1 (stereo unspecified)	10.6%
COc1cc(C(=O)OC2CCOC2=O)c([N+](=O)[O-])cc1OC (stereo unspecified)	7.05%

SMILES	inhibition
CCN(CC)CCNC(=O)c1ccc(NC(=O)c2cc(-c3ccncc3)nc3ccccc23)cc1	23%
C/C(=N\NC(=O)Cc1ccc(Cl)cc1)c1ccccn1	86.9% (active)
O=C(NCCOCc1ccc(Cl)cc1)c1ncn[nH]1	9.09%
O=c1c2ccccc2nc2n1C(CSCc1cccc(C(F)(F)F)c1)CS2 (stereo unspecified)	67.6% (active)
Cc1cc([N+](=O)[O-])c(-c2ccc(/C=N/n3cnnc3)o2)cc1Cl	15.1%
O=C1/C(=C\c2cccnc2)CN(Cc2ccccc2)C/C1=C\c1cccnc1	19.9%
COc1ccc(NC(=O)[C@H](NC(=O)[C@@H]2Cc3ccccc3CN2)c2ccccc2)cc1	17.9%
O=C(Cn1cc(C(=O)C2CC2)c2ccccc21)Nc1ccccc1Cl	60.3% (active)
CCNC(=S)N(CCN(CC)CC)Cc1cc2cc3c(cc2[nH]c1=O)OCO3	20.6%
CC(=O)c1c(C)[nH]c(C(=O)OCC(=O)Nc2sc3c(c2C#N)CCCC3)c1C	59% (active)
C/C(=N\Nc1ccc(Cl)nn1)c1ccccc1O	47.1% (active)
CC(C)Oc1ccc(CN2CCC(n3nccc3NC(=O)c3cccnc3)CC2)cc1	23.4%
COCCn1c(CN2CCC(Cc3ccccc3)CC2)nc2c1c(=O)n(C)c(=O)n2C	58.7% (active)
Cc1ccc(S(=O)(=O)NC(C)C(=O)Nc2ccccc2C(=O)N2CCCC2)cc1 (stereo unspecified)	14.3%
CCOc1ccc(-n2c(O)c(/C=N/Nc3nc(C)cc(C)n3)c3ccccc3c2=O)cc1	78.3% (active)
CN(C)CCSc1nc(N)c2c3c(sc2n1)COC(C)(C)C3	16.1%
Cc1ccc(S(=O)(=O)N2C[C@@H]3CCCC[C@@H]3[C@@H](C)[C@H]2c2cn(Cc3ccccc3)c3ccc(F)cc23)cc1	83.6% (active)
CCOc1cccc(/C=N/NC(=S)NCCN2CCOCC2)c1O	24.5%
CN(NC(=O)c1ccccc1F)c1nc(C(F)(F)F)nc2ccccc12	36.6%
CCCCNc1nc2c(c(=O)n(C)c(=O)n2C)n1Cc1cccc(OC)c1	72.5% (active)
COc1cccc(-n2cc(C(=O)O)c3ccccc3c2=O)c1	22.9%
CN(C)c1cc[n+](Cc2ccccc2)cc1	53% (active)
Cc1onc(-c2ccccc2)c1C(=O)Nc1ccccc1C#N	14.9%
